Records with an inconclusive call do not appear. Active and inactive are the calls of the source. How the source made its calls: active means hit-call score of the fitted dose curve at least 0.9, where 1 is the maximum; inconclusive means response in the unintended direction; inactive means score below 0.9.
The molecules below were run on glucuronosyltransferase (UGT1A1), UGT1A1 (gene 54658) (assay: CLD_UGT1A1_48hr: CellzDirect (CLD) Gene Expression Assay for glucuronosyltransferase (UGT1A1) at 48 hours (AID 2283709);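 further: actives increase expression relative to DMSO so potency refers to induction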).
Experimental: CLD_48hr is a cell-based, multiplexed-readout assay that uses hepatocyte, a human liver primary cell, with measurements taken at 48 hours after chemical dosing in a 96-well plate.CLD_UGT1A1_48hr is one of 16 assay component(s) measured or calculated from the CLD_48hr assay. It is designed to make measurements of mRNA induction, a form of inducible reporter, as detected with chemiluminescence signals by Quantitative Nuclease Protection Assay (qNPA) technology.Data from the assay component CLD_UGT1A1_48hr was analyzed at the endpoint, CLD_UGT1A1_48hr, in the positive analysis fitting direction relative to DMSO as the negative control and baseline of activity. Using a type of inducible reporter, gain-of-signal activity can be used to understand changes in the reporter gene as they relate to the gene UGT1A1. Furthermore, this assay endpoint can be referred to as a primary readout. To generalize the intended target to other relatable targets, this assay endpoint is annotated to the transferase intended target family, where subfamily is glucuronosyltransferase.
Human hepatocyte cultures were treated daily for two consecutive days with fresh dosing solutions containing appropriate concentrations of the 320 ToxCast chemicals (chemical identities were blinded to CellzDirect and other ToxCast collaborators), vehicle control (0.2% DMSO), and positive control inducers as summarized in Table 1. Due to the large number of treatment groups and chemicals examined, the ToxCast chemicals were divided into two groups (spanning two independent cultures of hepatocytes from separate donor preparations (Hu778: ToxCast plates 1 and 2; Hu776: ToxCast plates 3 and 4). Each preparation of human hepatocyte cultures was treated with respective vehicle control, medium only control, set of six positive controls/reference chemicals for the five hepatic receptor pathways, and a subset of eight of the ToxCast chemicals (indoxacarb, pyrithiobac-sodium, norflurazon, cyhalofop-butyl, methomyl, thiram, acetochlor, and propiconazole). These replicate data, coupled with internal replicates designed within the blinded ToxCast chemical library, provided additional data to evaluate interindividual differences between hepatocyte preparations and their potential impact on chemical profiles.Cell morphology and integrity were evaluated using phase-contrast microscopy as an indicator of hepatocyte cell health (Tyson & Green, 1987). Cultures for each treatment group (i.e., media, vehicle [0.2% DMSO], positive control inducers [multiple concentrations], and the ToxCast chemicals [multiple concentrations]) were observed and cell morphology was assessed relative to vehicle control cultures at each harvest time point (0, 6, 24, or 48 h). […] Images were evaluated at the conclusion of the study to assess changes in cell integrity and account for the effects of chemical exposure on uncharacteristic changes in concentration-dependent gene expression profiles. The results from these determinations of apparent cytotoxicity were annotated (yes/no) alongside the corresponding qNPA data for reference.At the conclusion of each treatment period, hepatocyte cultures (96-well) were washed with 1 volume of HBSS, lysed by addition of 25 ul ArrayPlate lysis buffer (HTG, Tucson, AZ), and 70 ul/well of Denaturation Oil, denatured by incubation at 95C for 10 min, and frozen at approximately -70C until analysis by nuclease protection assay (qNPA) (Roberts et al., 2007). For qNPA analysis, cell lysates were thawed at 50C for approximately 30 min, qNPA probes were added, and samples were incubated at 95C for 10 min to begin the detection process by denaturing the target RNA, dissociating the duplexes and secondary structure hybridization. At the conclusion of the hybridization period, S1 nuclease reagent was added to each sample to digest all nonprotected nucleotides at 50C for 60-90 min. […]

Row | Compound | outcome | AC50
1 | O=[N+]([O-])c1c(Cl)c(Cl)c(Cl)c(Cl)c1Cl | inactive | –
2 | CCC(C)Nc1c([N+](=O)[O-])cc(C(C)(C)C)cc1[N+](=O)[O-] (stereo not given) | – | 2.8 µM (active)
3 | O=S(=O)(O)C(F)(F)C(F)(F)C(F)(F)C(F)(F)C(F)(F)C(F)(F)C(F)(F)C(F)(F)F | inactive | –
4 | CCS(=O)(=O)c1cccnc1S(=O)(=O)NC(=O)Nc1nc(OC)cc(OC)n1 | inactive | –
5 | CCC(C)(C)C(=O)OC1=C(c2ccc(Cl)cc2Cl)C(=O)OC12CCCCC2 | inactive | –
6 | O=C(O)C(F)(F)C(F)(F)C(F)(F)C(F)(F)C(F)(F)C(F)(F)C(F)(F)F | inactive | –
7 | CCCN(CCC)c1c([N+](=O)[O-])cc(C(F)(F)F)cc1[N+](=O)[O-] | – | 3.27 µM (active)
8 | Oc1ccc(Cl)cc1Cc1ccccc1 | inactive | –
9 | CCOc1nc(NC)nc(NC(=O)NS(=O)(=O)c2ccccc2C(=O)OC)n1 | inactive | –
10 | C[C@H]1[C@H](c2ccc(Cl)cc2)SC(=O)N1C(=O)NC1CCCCC1 | inactive | –
11 | COC(=O)c1ccccc1CS(=O)(=O)NC(=O)Nc1nc(OC)cc(OC)n1 | inactive | –
12 | O=[N+]([O-])/N=C1\NCCN1Cc1ccc(Cl)nc1 | inactive | –
13 | COP(=O)(OC)OC=C(Cl)Cl | inactive | –
14 | ClC1C(Cl)C(Cl)C(Cl)C(Cl)C1Cl (stereo not given) | inactive | –
15 | COP(=S)(OC)Oc1ccc(SC)c(C)c1 | inactive | –
16 | N#CN | inactive | –
17 | Cc1[nH]c(=O)n(C(C)(C)C)c(=O)c1Cl | inactive | –
18 | CC1(C)C(C=C(Cl)Cl)C1C(=O)OC(C#N)c1ccc(F)c(Oc2ccccc2)c1 (stereo not given) | inactive | –
19 | OCCOc1ccccc1 | inactive | –
20 | CNC(=O)/C=C(\C)OP(=O)(OC)OC | inactive | –

Row | Compound | outcome | AC50
21 | COC(=O)c1ccccc1S(=O)(=O)NC(=O)Nc1nc(C)nc(OC)n1 | inactive | –
22 | O=C(NC(=O)c1c(F)cccc1F)Nc1ccc(OC(F)(F)C(F)OC(F)(F)F)c(Cl)c1 (stereo not given) | inactive | –
23 | CCOC1Oc2ccc(OS(C)(=O)=O)cc2C1(C)C (stereo not given) | inactive | –
24 | CC(C)(C)C(O)/C(=C\c1ccc(Cl)cc1Cl)n1cncn1 (stereo not given) | inactive | –
25 | CCOCN(C(=O)CCl)c1c(C)cccc1CC | inactive | –
26 | O=C(Nc1ccccc1)Nc1cnns1 | – | 9.87 µM (active)
27 | Cc1cc(C)nc(NC(=O)NS(=O)(=O)c2ccccc2C(=O)OC2COC2)n1 | inactive | –
28 | CNC(=O)Oc1cccc(N=CN(C)C)c1 | inactive | –
29 | COc1cc(OC)nc(NC(=O)NS(=O)(=O)c2cc(NC=O)ccc2C(=O)N(C)C)n1 | inactive | –
30 | O=C(O)COc1ccc(Cl)cc1Cl | inactive | –
31 | O=C(O)CCCOc1ccc(Cl)cc1Cl | inactive | –
32 | CCC(C)(NC(=O)c1cc(Cl)c(C)c(Cl)c1)C(=O)CCl (stereo not given) | inactive | –
33 | O=S1OCC2C(CO1)C1(Cl)C(Cl)=C(Cl)C2(Cl)C1(Cl)Cl (stereo not given) | inactive | –
34 | CC(C)OC(=O)Nc1cccc(Cl)c1 | – | 12.8 µM (active)
35 | CCN(CC)C(=O)SCc1ccc(Cl)cc1 | – | 20 µM (active)
36 | Oc1cc(Cl)ccc1Oc1ccc(Cl)cc1Cl | inactive | –
37 | C#CCN1C(=O)COc2cc(F)c(N3C(=O)C4=C(CCCC4)C3=O)cc21 | inactive | –
38 | COc1nn(CSP(=S)(OC)OC)c(=O)s1 | inactive | –
39 | CC(C)(C)C(O)C(Oc1ccc(Cl)cc1)n1cncn1 (stereo not given) | – | 2.43 µM (active)
40 | CC(C)N(C(=O)COc1nnc(C(F)(F)F)s1)c1ccc(F)cc1 | inactive | –
